The supplement of paper PMC10338343
± gives the standard deviation.

The sequences below were run on MILI (PIWIL2) piRISC loaded with piRNA #1 (26 nt) (assay: pre-steady-state target cleavage rate (min^-1); guide: piRNA #1 5'p-UGAGGUAGUAGGUUGUAUAGUAUCCA; MIWI and MILI are mouse PIWI proteins and EfPiwi is from a freshwater sponge; tags in brackets are library labels; higher = faster piRNA-guided slicing of the target). Conditions: auxiliary factor: 500 nM mouse GTSF1.
Outline: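 The pre-steady-state cleavage rate was obtained by Cleave-'n-Seq with a burst-and-steady-state fit. A transcribed, DNA-blocked target RNA library (0.1 nM) was mixed with 1 nM active affinity-purified piRISC carrying one synthetic guide, with or without 500 nM GTSF1 partner protein, in HEPES–potassium acetate buffer at 33 °C for 0–8 or 0–960 min. Uncleaved targets were sequenced and normalised to depth and to weakly complementary targets, with three trials pooled and k3 capped at 0.0001 min^-1.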
For GGAGACCUAUGAAAACAACCUACUACCUCA, the “pre-steady-state target cleavage rate” value was 0.0037 ± 0.0033.
With GGAGAGGAUACAAUUCAACCUACUACCUCA the “pre-steady-state target cleavage rate” value was 0.174 ± 0.012.
For GGAGACGAUACUAUACUACCUUCUACCUCA, the “pre-steady-state target cleavage rate” value was 0.025 ± 0.0053.
In the case of GGAGACCUAACUAUACAACCUACUUCGUCA, the “pre-steady-state target cleavage rate” value is reported as 0.0423 ± 0.017.
With GGAGACCUAUGAUAUGAACCUACUUACCUCA the “pre-steady-state target cleavage rate” value was less than 0.0001.
In the case of GGAGACCUUAGUAUACAACCUACUAGCUCA, the “pre-steady-state target cleavage rate” value is reported as 0.00944 ± 0.0043.
GGAGACCUAUGAUAUGUACCUACUGACCUCA was tested, and the “pre-steady-state target cleavage rate” value was less than 0.0001.
In the case of GGAGACCUAUGUAUACUACCUACUACCUCA, the “pre-steady-state target cleavage rate” value is reported as 0.0517 ± 0.008.
GGAGACCUAACUAUAGAUCCUACUACCUCA was tested, and the “pre-steady-state target cleavage rate” value was 0.203 ± 0.026.
GGAGACCUAUCUAUACAACCUUCUACCUCA was tested, and the “pre-steady-state target cleavage rate” value was 0.00553 ± 0.0024.
For GGAGACCAUACUAUACUAGCUACUACCUCA, the “pre-steady-state target cleavage rate” value was 0.182 ± 0.018.
With GGAGACCAUACUAUACAACCUACAUGCUCA the “pre-steady-state target cleavage rate” value was 0.134 ± 0.028.
For GGAGACCAUACUUUACAACCUACUAGCUCA, the “pre-steady-state target cleavage rate” value was 0.0628 ± 0.015.
For GGAGACCUAUCUAUUGAACCUACUACCUCA, the “pre-steady-state target cleavage rate” value was 0.0631 ± 0.011.
In the case of GGAGACCUAUCUAUACAAGGAACUACCUCA, the “pre-steady-state target cleavage rate” value is reported as 0.0048 ± 0.002.
GGAGACCUAACUAUAGUACCUACUACCUCA was tested, and the “pre-steady-state target cleavage rate” value was 0.122 ± 0.022.
For GGAGUGGAUACUAUACUUGCUACUACCUCA, the “pre-steady-state target cleavage rate” value was 0.0633 ± 0.0052.
With GGAGAGGAUACUAUACUUGCUACUACCUCA the “pre-steady-state target cleavage rate” value was 0.0407 ± 0.0049.
For GGAGUGGAUUCUAUACAACCAACUACCUCA, the “pre-steady-state target cleavage rate” value was 0.00438 ± 0.0023.
For GGAGACCUAUCUAUACAAGCUACUUCCUCA, the “pre-steady-state target cleavage rate” value was 0.164 ± 0.015.
In the case of GGAGACCUAACUAGACAACCUACUACCUCA, the “pre-steady-state target cleavage rate” value is reported as 0.0997 ± 0.02.
For GGAGUGGAUACAAUUCAACCUACUACCUCA, the “pre-steady-state target cleavage rate” value was 0.178 ± 0.0092.
With GGAGACCUAUGAAUAGAAGCUACUACCUCA the “pre-steady-state target cleavage rate” value was 0.0046 ± 0.0022.
With GGAGACCUAUGAAUACAACGUACUUCCUCA the “pre-steady-state target cleavage rate” value was 0.00328 ± 0.0027.
With GGAGACCUUACUAUACAUCGUACUACCUCA the “pre-steady-state target cleavage rate” value was 0.0364 ± 0.0047.
With GGAGACCUAUGUAUACAACCUACUACCGCA the “pre-steady-state target cleavage rate” value was 0.085 ± 0.015.
With GGAGACCUAACUAUACAACCUAGCUACCUCA the “pre-steady-state target cleavage rate” value was 0.0209 ± 0.008.
With GGAGACCUAUGAAUACAACCUACUACGCUCA the “pre-steady-state target cleavage rate” value was 0.0107 ± 0.0039.
In the case of GGAGACCUAUCUAUAGAACCUACUACCUGA, the “pre-steady-state target cleavage rate” value is reported as 0.00618 ± 0.0029.
In the case of GGAGACCUAUCUAUACAACGUACUACCUCA, the “pre-steady-state target cleavage rate” value is reported as 0.0127 ± 0.0028.
For GGAGUGGAUACUAUUCAAGCUACUACCUCA, the “pre-steady-state target cleavage rate” value was 0.221 ± 0.013.
GGAGACCAUACUAUACAUGCUACUACCUCA was tested, and the “pre-steady-state target cleavage rate” value was 0.0704 ± 0.01.
For GGAGACCUAUGAUUACAACCUCACUACCUCA, the “pre-steady-state target cleavage rate” value was 0.00291 ± 0.0027.
For GGAGACCUAUGUUUACAACGUACUACCUCA, the “pre-steady-state target cleavage rate” value was 0.00618 ± 0.0026.
For GGAGACCUUACUAUACAAGCUACUUCCUCA, the “pre-steady-state target cleavage rate” value was 0.149 ± 0.021.
GGAGACCUUACUAUACAACCUACUUGCUCA was tested, and the “pre-steady-state target cleavage rate” value was 0.098 ± 0.021.
In the case of GGAGACCUUACUAUACAAGCUUCUACCUCA, the “pre-steady-state target cleavage rate” value is reported as 0.036 ± 0.0065.
In the case of GGAGACCUUACUAUACAACCUACCUACCUCA, the “pre-steady-state target cleavage rate” value is reported as 0.148 ± 0.015.
With GGAGACCUUACUAUACAACCUACAACCACA the “pre-steady-state target cleavage rate” value was 0.0494 ± 0.013.
For GGAGACCUAACUUAUACAACCUACUACCUCA, the “pre-steady-state target cleavage rate” value was 0.0771 ± 0.019.
